Data as given in PubChem BioAssay AID1159580 (chemical genetic matrix, 2015).
Among all 5,500 compounds or so, about 2,000 (36%) were called active. Roughly 18% stayed inconclusive and do not appear here. Rule as the data show it: active = normalized growth mostly below about 0.91 (no sharp cut-off); inconclusive = no clear call, values can overlap the other calls; inactive = mostly above about 0.92. This is one part of the list.

Test: chemical genetic growth profiling, strain panel (AID 1159580);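 also: tested at 20 µM; growth read once vehicle control cultures reached saturation at 30 °C; 1 = growth at the plate median or of vehicle wells; lower values mean less growth of the strain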
Conditions: growth OD

Measured: normalized growth

O=c1c(O)cccc2c(C3Oc4cc(O)cc(O)c4CC3O)cc(O)c(O)c12 (configuration not stated)
active: S. cerevisiae deletion strains, locus YBR229C, strain ROT2, stronger effect = lower value 0.409 | S. cerevisiae deletion strains, locus YCL029C, strain bik1, stronger effect = lower value 0.239 | S. cerevisiae deletion strains, locus YDL035C, strain GPR1, stronger effect = lower value 0.301 | S. cerevisiae deletion strains, locus YDL074C, strain BRE1, stronger effect = lower value 0.322 | S. cerevisiae deletion strains, locus YDL101C, strain DUN1, stronger effect = lower value 0.219 | S. cerevisiae deletion strains, locus YDL134C, strain PPH21, stronger effect = lower value 0.314 | S. cerevisiae deletion strains, locus YDL185W, strain tfp1, stronger effect = lower value 0.195 | S. cerevisiae deletion strains, locus YDL192W, strain arf1, stronger effect = lower value 0.522 | S. cerevisiae deletion strains, locus YDR101C, strain arx1, stronger effect = lower value 0.295 | S. cerevisiae deletion strains, locus YDR162C, strain NBP2, stronger effect = lower value 0.137 | S. cerevisiae deletion strains, locus YDR318W, strain mcm21, stronger effect = lower value 0.696 | S. cerevisiae deletion strains, locus YDR388W, stronger effect = lower value 0.691 | S. cerevisiae deletion strains, locus YDR502C, strain sam2, stronger effect = lower value 0.287 | S. cerevisiae deletion strains, locus YER155C, strain BEM2, stronger effect = lower value 0.489 | S. cerevisiae deletion strains, locus YER167W, strain BCK2, stronger effect = lower value 0.682 | S. cerevisiae deletion strains, locus YGL078C, strain dbp3, stronger effect = lower value 0.139 | S. cerevisiae deletion strains, locus YGL086W, strain mad1, stronger effect = lower value 0.494 | S. cerevisiae deletion strains, locus YGL248W, strain PDE1, stronger effect = lower value 0.523 | S. cerevisiae deletion strains, locus YGR078C, strain PAC10, stronger effect = lower value 0.686 | S. cerevisiae deletion strains, locus YGR135W, strain pre9, stronger effect = lower value 0.504 | S. cerevisiae deletion strains, locus YGR252W, strain gcn5, stronger effect = lower value 0.54 | S. cerevisiae deletion strains, locus YHR030C, strain SLT2, stronger effect = lower value 0.484 | S. cerevisiae deletion strains, locus YHR079C, strain IRE1 (second series), stronger effect = lower value 0.116 | S. cerevisiae deletion strains, locus YHR094C, strain hxt1, stronger effect = lower value 0.835 | S. cerevisiae deletion strains, locus YHR129C, strain ARP1, stronger effect = lower value 0.43 | S. cerevisiae deletion strains, locus YHR200W, strain rpn10, stronger effect = lower value 0.623 | S. cerevisiae deletion strains, locus YIL066C, strain RNR3, stronger effect = lower value 0.259 | S. cerevisiae deletion strains, locus YIL073C, strain SPO22, stronger effect = lower value 0.243 | S. cerevisiae deletion strains, locus YIL125W, strain kgd1, stronger effect = lower value 0.272 | S. cerevisiae deletion strains, locus YIR030C, strain dcg1, stronger effect = lower value 0.716 | S. cerevisiae deletion strains, locus YJL095W, strain BCK1, stronger effect = lower value 0.0943 | S. cerevisiae deletion strains, locus YJL134W, strain LCB3, stronger effect = lower value 0.58 | S. cerevisiae deletion strains, locus YJL168C, strain set2, stronger effect = lower value 0.913 | S. cerevisiae deletion strains, locus YJL187C, strain SWE1 (second series), stronger effect = lower value 0.118 | S. cerevisiae deletion strains, locus YKL009W, strain mrt4, stronger effect = lower value 0.0997 | S. cerevisiae deletion strains, locus YKL068W, stronger effect = lower value 0.889 | S. cerevisiae deletion strains, locus YKL085W, strain MDH1 (second series), stronger effect = lower value 0.303 | S. cerevisiae deletion strains, locus YKL085W, strain MDH1, stronger effect = lower value 0.303 | S. cerevisiae deletion strains, locus YKR001C, strain vps1, stronger effect = lower value 0.523 | S. cerevisiae deletion strains, locus YLR039C, strain RIC1, stronger effect = lower value 0.251 | S. cerevisiae deletion strains, locus YLR058C, strain SHM2, stronger effect = lower value 0.143 | S. cerevisiae deletion strains, locus YLR102C, strain apc9, stronger effect = lower value 0.92 | S. cerevisiae deletion strains, locus YLR262C, strain YPT6, stronger effect = lower value 0.497 | S. cerevisiae deletion strains, locus YLR268W, strain sec22, stronger effect = lower value 0.201 | S. cerevisiae deletion strains, locus YLR330W, strain CHS5, stronger effect = lower value 0.565 | S. cerevisiae deletion strains, locus YLR342W, strain FKS1 (second series), stronger effect = lower value 0.321 | S. cerevisiae deletion strains, locus YLR371W, strain rom2, stronger effect = lower value 0.626 | S. cerevisiae deletion strains, locus YLR418C, strain cdc73, stronger effect = lower value 0.306 | S. cerevisiae deletion strains, locus YML016C, strain PPZ1, stronger effect = lower value 0.225 | S. cerevisiae deletion strains, locus YML032C, strain rad52, stronger effect = lower value 0.391 | S. cerevisiae deletion strains, locus YML124C, strain tub3, stronger effect = lower value 0.56 | S. cerevisiae deletion strains, locus YMR078C, strain ctf18, stronger effect = lower value 0.885 | S. cerevisiae deletion strains, locus YMR223W, strain ubp8, stronger effect = lower value 0.564 | S. cerevisiae deletion strains, locus YMR263W, strain SAP30, stronger effect = lower value 0.233 | S. cerevisiae deletion strains, locus YMR307W, strain GAS1, stronger effect = lower value 0.462 | S. cerevisiae deletion strains, locus YNL067W, strain RPL9B, stronger effect = lower value 0.386 | S. cerevisiae deletion strains, locus YNL128W, strain TEP1, stronger effect = lower value 0.136 | S. cerevisiae deletion strains, locus YNL153C, strain GIM3, stronger effect = lower value 0.266 | S. cerevisiae deletion strains, locus YNL233W, strain BNI4, stronger effect = lower value 0.453 | S. cerevisiae deletion strains, locus YNL250W, strain rad50, stronger effect = lower value 0.098 | S. cerevisiae deletion strains, locus YNL271C, strain bni1, stronger effect = lower value 0.53 | S. cerevisiae deletion strains, locus YNL298W, strain CLA4, stronger effect = lower value 0.824 | S. cerevisiae deletion strains, locus YNL307C, strain MCK1, stronger effect = lower value 0.832 | S. cerevisiae deletion strains, locus YNR052C, strain pop2, stronger effect = lower value 0.127 | S. cerevisiae deletion strains, locus YOL147C, strain pex11, stronger effect = lower value 0.287 | S. cerevisiae deletion strains, locus YOR061W, strain CKA2, stronger effect = lower value 0.468 | S. cerevisiae deletion strains, locus YOR069W, strain VPS5, stronger effect = lower value 0.29 | S. cerevisiae deletion strains, locus YOR136W, strain idh2, stronger effect = lower value 0.67 | S. cerevisiae deletion strains, locus YOR144C, strain elg1, stronger effect = lower value 0.198 | S. cerevisiae deletion strains, locus YOR184W, strain ser1, stronger effect = lower value 0.357 | S. cerevisiae deletion strains, locus YOR316C, strain cot1, stronger effect = lower value 0.922 | S. cerevisiae deletion strains, locus YPL055C, strain LGE1, stronger effect = lower value 0.271 | S. cerevisiae deletion strains, locus YPL241C, strain CIN2, stronger effect = lower value 0.617 | S. cerevisiae deletion strains, locus YPR141C, strain kar3, stronger effect = lower value 0.17 | S. cerevisiae deletion strains, locus YPR163C, strain tif3, stronger effect = lower value 0.703 | S. cerevisiae deletion strains, locus YPR167C, strain met16, stronger effect = lower value 0.707 | S. cerevisiae deletion strains, strain wtn01, stronger effect = lower value 0.44 | S. cerevisiae strains, strain wild type, stronger effect = lower value 0.134
inactive: S. cerevisiae deletion strains, locus YBR021W, strain FUR4, stronger effect = lower value 0.966 | S. cerevisiae deletion strains, locus YER110C, stronger effect = lower value 0.963 | S. cerevisiae deletion strains, locus YOL012C, strain htz1 0.2 | S. cerevisiae deletion strains, locus YPR119W, strain clb2, stronger effect = lower value 0.946
